Six molecules from ChEMBL document CHEMBL1961873, “Compounds: GSK PKIS; Assays: Nanosyn kinase panel” (2012) can be followed below.

For experiment [1], the target named is Tyrosine-protein kinase Fyn (Homo sapiens) (UniProt P06241). As to conditions: at 1 µM.
Experiment [2] concerns the target Tyrosine-protein kinase HCK (Homo sapiens) (UniProt P08631). The settings on record: at 0.1 µM.
Experiment [3] has the same target. The settings on record: at 1 µM.
Experiment [4] deals with Insulin-like growth factor 1 receptor (Homo sapiens) (UniProt P08069). As to conditions: at 0.1 µM.
Experiment [5] shares this target. As to conditions: at 1 µM.
For experiment [6], the target named is Insulin receptor (Homo sapiens) (UniProt P06213). The settings on record: at 0.1 µM.
Experiment [7] shares this target. The settings on record: at 1 µM.
In experiment [8] the target is Insulin receptor-related protein (Homo sapiens) (UniProt P14616). As to conditions: at 0.1 µM.
Experiment [9] shares this target. The settings on record: at 1 µM.
Experiment [10] concerns the target T1, Tyrosine-protein kinase ITK/TSK (Homo sapiens) (UniProt Q08881).
T1 sequence (whole entry): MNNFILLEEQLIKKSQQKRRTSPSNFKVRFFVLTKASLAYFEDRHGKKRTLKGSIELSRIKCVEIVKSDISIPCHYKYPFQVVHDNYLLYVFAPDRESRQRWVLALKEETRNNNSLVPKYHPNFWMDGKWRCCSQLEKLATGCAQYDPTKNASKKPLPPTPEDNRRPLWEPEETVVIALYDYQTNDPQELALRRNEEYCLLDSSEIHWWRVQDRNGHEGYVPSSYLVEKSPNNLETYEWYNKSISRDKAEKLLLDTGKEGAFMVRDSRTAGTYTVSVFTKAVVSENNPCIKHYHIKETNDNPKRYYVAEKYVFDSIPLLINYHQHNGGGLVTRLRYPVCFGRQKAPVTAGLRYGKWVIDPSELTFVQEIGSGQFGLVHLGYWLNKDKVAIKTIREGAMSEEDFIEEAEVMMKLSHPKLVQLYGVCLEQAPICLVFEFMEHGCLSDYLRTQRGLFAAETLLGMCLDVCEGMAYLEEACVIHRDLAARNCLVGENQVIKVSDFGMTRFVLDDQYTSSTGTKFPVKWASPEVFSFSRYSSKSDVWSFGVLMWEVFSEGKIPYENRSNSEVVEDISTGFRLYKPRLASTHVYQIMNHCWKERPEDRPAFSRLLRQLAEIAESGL
As to conditions: at 0.1 µM.

Experiment [11] deals with T1, Tyrosine-protein kinase ITK/TSK (Homo sapiens). As to conditions: at 1 µM.
Experiment [12] deals with Tyrosine-protein kinase JAK1 (Homo sapiens) (UniProt P23458). As to conditions: at 0.1 µM.
Experiment [13] shares this target. The settings on record: at 1 µM.
Experiment [14] concerns the target Tyrosine-protein kinase JAK2 (Homo sapiens) (UniProt O60674). As to conditions: at 0.1 µM.
Experiment [15] shares this target. As to conditions: at 1 µM.
In experiment [16] the target is T2, Tyrosine-protein kinase JAK3 (Homo sapiens) (UniProt P52333).
T2 sequence (whole entry): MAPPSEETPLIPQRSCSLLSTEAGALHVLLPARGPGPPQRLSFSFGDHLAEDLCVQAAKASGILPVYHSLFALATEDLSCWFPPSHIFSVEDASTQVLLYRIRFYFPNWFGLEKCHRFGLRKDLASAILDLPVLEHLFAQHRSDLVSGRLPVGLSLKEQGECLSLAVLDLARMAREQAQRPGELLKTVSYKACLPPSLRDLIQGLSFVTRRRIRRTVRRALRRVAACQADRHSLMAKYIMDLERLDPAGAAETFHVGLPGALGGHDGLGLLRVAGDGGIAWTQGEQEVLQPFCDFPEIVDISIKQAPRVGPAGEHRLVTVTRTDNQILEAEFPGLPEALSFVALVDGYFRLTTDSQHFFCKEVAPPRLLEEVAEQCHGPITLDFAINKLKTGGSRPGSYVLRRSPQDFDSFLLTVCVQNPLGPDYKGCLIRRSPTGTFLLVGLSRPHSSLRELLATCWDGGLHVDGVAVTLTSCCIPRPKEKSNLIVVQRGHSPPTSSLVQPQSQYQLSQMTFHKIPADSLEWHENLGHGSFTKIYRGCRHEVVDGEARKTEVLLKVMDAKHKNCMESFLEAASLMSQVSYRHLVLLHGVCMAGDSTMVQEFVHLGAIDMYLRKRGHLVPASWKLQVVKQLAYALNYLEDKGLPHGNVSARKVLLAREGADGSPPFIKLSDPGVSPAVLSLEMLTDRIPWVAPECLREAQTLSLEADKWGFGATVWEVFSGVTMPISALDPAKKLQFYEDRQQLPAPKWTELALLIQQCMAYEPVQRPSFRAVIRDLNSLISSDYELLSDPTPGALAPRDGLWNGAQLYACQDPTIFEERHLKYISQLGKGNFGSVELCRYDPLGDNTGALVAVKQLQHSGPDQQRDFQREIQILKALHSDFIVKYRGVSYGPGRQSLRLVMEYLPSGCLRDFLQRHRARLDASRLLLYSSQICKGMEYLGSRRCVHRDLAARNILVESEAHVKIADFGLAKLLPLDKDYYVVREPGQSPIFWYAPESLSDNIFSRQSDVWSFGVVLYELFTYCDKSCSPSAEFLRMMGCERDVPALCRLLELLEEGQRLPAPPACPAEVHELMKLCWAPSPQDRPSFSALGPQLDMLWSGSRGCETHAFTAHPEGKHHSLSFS
The settings on record: at 0.1 µM.

The target of experiment [17] is T2, Tyrosine-protein kinase JAK3 (Homo sapiens). As to conditions: at 1 µM.
The target in experiment [18] is Vascular endothelial growth factor receptor 2 (Homo sapiens) (UniProt P35968). The settings on record: at 0.1 µM.
The target is the same in experiment [19]. The settings on record: at 1 µM.
Experiment [20] concerns the target Mast/stem cell growth factor receptor Kit (Homo sapiens) (UniProt P10721). The settings on record: at 0.1 µM.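 Note: values are mean inhibition of KIT, from the GSK PKIS dataset.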

Molecules are shown by their SMILES.

The term inhibition denotes the relative decrease from the control value, in per cent.

Sequence of Insulin-like growth factor 1 receptor (Homo sapiens) (P08069 31-736 limits assumed): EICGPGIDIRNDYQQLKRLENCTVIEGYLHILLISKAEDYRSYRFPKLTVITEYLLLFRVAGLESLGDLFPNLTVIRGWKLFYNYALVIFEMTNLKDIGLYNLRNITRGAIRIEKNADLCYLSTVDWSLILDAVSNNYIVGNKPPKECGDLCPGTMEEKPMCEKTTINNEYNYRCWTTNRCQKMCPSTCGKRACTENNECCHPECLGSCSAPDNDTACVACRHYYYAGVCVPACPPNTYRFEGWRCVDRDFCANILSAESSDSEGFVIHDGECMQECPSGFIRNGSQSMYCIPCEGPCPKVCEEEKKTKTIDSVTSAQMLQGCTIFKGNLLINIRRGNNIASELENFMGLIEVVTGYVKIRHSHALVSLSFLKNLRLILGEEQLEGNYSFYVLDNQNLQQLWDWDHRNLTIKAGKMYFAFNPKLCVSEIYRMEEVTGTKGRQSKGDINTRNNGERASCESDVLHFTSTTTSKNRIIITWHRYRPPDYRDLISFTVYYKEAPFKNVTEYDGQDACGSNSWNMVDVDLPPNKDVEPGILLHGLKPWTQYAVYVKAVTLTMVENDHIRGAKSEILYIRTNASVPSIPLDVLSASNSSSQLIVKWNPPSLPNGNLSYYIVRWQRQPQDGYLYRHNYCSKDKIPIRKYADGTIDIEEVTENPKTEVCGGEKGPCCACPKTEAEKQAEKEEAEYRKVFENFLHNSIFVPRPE
Sequence of Insulin-like growth factor 1 receptor (Homo sapiens) (P08069 741-1367 limits assumed): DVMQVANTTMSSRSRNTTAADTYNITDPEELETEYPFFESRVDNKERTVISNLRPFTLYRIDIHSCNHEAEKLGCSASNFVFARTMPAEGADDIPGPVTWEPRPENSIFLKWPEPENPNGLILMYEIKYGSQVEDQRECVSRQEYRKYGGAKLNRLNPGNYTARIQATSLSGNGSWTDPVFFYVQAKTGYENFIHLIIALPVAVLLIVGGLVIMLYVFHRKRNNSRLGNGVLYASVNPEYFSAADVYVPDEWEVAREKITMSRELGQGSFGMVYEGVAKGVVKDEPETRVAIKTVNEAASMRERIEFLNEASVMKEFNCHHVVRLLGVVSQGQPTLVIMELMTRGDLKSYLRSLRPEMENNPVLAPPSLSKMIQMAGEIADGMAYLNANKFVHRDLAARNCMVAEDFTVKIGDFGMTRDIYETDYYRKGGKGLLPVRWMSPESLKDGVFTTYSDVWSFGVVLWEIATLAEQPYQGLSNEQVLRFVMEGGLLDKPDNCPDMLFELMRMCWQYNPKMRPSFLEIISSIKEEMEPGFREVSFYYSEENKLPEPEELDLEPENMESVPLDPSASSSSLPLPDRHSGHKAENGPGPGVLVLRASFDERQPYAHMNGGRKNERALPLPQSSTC
Sequence of Tyrosine-protein kinase JAK2 (Homo sapiens) (O60674 whole entry): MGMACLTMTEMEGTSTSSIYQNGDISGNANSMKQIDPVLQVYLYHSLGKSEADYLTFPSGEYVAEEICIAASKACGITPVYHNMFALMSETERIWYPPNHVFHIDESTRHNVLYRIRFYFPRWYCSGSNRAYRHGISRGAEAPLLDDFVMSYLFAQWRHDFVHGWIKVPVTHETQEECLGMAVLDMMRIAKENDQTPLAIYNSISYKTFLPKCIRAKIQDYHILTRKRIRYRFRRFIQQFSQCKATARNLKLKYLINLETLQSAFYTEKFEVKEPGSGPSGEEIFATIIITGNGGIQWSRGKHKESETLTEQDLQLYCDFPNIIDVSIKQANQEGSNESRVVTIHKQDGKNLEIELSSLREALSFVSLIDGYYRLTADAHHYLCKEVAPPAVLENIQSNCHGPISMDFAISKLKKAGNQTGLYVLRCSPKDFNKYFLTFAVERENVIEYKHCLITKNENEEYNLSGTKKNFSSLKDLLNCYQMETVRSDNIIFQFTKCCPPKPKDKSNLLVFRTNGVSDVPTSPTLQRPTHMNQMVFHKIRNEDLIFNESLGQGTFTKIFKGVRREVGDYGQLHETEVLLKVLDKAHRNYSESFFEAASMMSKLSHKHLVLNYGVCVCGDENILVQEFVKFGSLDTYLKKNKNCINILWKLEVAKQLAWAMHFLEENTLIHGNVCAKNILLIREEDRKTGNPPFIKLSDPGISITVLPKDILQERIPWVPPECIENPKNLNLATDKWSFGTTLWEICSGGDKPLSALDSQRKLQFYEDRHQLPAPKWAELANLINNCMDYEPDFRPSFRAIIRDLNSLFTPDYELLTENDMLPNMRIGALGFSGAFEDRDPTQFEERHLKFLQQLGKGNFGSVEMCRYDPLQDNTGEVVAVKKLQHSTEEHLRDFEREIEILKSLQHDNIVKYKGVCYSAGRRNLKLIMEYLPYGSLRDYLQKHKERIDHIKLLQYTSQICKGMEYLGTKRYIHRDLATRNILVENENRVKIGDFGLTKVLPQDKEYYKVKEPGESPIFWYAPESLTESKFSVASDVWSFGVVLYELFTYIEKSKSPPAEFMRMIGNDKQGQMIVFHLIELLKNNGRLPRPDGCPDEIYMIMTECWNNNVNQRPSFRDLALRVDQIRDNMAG
Sequence of Mast/stem cell growth factor receptor Kit (Homo sapiens) (P10721 whole entry): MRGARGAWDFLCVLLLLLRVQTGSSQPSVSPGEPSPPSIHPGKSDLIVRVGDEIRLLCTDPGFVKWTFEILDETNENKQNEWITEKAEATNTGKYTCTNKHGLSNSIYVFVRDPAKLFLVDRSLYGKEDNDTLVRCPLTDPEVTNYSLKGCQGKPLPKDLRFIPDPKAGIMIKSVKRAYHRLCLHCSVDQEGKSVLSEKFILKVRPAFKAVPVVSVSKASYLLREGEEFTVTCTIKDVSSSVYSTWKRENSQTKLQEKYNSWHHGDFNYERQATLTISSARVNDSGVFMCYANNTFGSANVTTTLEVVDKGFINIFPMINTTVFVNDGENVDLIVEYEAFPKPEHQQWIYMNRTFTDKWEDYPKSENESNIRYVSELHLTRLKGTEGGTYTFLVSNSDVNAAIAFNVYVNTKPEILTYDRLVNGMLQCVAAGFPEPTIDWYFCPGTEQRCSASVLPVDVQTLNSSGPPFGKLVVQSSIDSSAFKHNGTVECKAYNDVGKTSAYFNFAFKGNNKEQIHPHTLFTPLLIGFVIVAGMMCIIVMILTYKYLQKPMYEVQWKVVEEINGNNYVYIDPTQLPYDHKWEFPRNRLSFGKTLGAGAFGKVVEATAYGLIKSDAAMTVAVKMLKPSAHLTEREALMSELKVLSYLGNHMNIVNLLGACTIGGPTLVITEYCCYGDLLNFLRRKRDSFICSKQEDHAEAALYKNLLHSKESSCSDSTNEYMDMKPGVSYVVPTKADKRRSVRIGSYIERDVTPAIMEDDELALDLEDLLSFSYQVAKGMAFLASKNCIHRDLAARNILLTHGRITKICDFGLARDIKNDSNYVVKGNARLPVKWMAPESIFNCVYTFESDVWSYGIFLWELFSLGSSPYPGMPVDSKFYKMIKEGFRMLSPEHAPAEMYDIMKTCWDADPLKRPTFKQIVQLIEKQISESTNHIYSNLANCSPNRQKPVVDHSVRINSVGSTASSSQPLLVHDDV
Sequence of Vascular endothelial growth factor receptor 2 (Homo sapiens) (P35968 whole entry): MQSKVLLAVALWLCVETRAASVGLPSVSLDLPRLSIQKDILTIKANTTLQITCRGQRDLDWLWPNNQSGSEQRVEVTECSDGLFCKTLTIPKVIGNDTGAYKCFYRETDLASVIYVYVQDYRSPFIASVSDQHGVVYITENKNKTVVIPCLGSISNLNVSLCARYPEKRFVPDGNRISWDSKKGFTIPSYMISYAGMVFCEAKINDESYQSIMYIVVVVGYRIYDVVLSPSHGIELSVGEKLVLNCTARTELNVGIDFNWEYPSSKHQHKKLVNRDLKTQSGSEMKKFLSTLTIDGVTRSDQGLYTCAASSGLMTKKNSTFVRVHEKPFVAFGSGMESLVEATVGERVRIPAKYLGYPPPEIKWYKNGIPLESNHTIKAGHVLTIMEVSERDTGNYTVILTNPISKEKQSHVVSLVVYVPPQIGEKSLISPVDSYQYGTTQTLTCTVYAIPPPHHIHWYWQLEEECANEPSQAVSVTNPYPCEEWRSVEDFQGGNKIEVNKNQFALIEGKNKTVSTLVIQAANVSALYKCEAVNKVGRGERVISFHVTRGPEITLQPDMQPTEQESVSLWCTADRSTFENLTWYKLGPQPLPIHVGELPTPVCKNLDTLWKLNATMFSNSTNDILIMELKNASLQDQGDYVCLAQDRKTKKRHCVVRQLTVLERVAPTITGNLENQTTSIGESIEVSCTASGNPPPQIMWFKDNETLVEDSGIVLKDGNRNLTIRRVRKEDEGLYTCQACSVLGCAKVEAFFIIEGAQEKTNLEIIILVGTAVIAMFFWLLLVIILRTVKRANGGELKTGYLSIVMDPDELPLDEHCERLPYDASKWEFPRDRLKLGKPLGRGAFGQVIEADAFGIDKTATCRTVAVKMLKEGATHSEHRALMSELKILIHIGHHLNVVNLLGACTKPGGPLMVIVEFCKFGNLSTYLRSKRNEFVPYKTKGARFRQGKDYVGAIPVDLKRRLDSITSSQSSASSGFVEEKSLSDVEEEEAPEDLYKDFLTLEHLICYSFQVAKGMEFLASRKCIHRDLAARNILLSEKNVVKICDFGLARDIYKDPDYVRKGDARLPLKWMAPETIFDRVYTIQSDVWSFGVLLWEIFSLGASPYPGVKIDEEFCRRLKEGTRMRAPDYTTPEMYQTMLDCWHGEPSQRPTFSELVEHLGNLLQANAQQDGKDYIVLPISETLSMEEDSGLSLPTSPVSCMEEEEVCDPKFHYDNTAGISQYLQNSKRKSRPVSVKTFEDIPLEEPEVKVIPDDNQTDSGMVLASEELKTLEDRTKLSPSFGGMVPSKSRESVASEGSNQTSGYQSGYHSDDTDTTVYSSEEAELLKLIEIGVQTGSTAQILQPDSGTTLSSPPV

`COc1ccc(-c2oc3ncnc(N)c3c2-c2ccc(NC(=O)Nc3cc(C(F)(F)F)ccc3F)cc2)cc1`: the inhibition in experiment [1] turned out to be 52.1%; in [2], 31%; in experiment [3] it was 86.1%; in experiment [4], 4.58%; in [5], 7.94%; in experiment [6], 4.98%. Further, the inhibition in [7] is 27.2%; in experiment [8], 1.97%; in experiment [9] it was 6.8%; in experiment [10], 5.01%; in [11], 40.8%; in experiment [12] it was 14.6%. For the same molecule, the inhibition in experiment [13] stood at 43.3%; in [14] it was 2.04%; in [15], 14.4%; in experiment [16], 1.04%; in [17], 3.12%; in experiment [18], 75.4%. Also, the inhibition in experiment [19] was found to be 73.7%; in [20] it was 37.9%.
Take `Nc1nc(-c2cccc(Cl)c2)c(-c2ccc3ncccc3n2)s1`: the inhibition is 5.51% in experiment [1]; 3.98% in experiment [2]; 9.71% in experiment [3]; 3.52% in experiment [4]; 2.56% in [5]; 6.92% in [6]. Moreover, the inhibition stood at 7.08% in experiment [7]; 1.7% in experiment [8]; 4.52% in experiment [9]; 1.66% in experiment [10]; 1.36% in experiment [11]; 2.71% in [12]. Moreover, the inhibition in experiment [13] was 14.3%; in [14] it was 0.64%; in [15], 0.69%; in experiment [16] it was -2.58%; in [17] it was -0.69%; in [18], 33.1%. Further, the results for the inhibition in experiment [19] and in experiment [20] were 67.4% and 5.86%, respectively.
For the molecule `CN(C)CCOc1ccc(-c2nc(-c3ccncc3)c(-c3ccc4c(c3)CC/C4=N\O)[nH]2)cc1`, the inhibition turned out to be 8.51% in [1]; 3.04% in experiment [2]; 8.01% in [3]; 4.59% in [4]; 3.85% in experiment [5]; 5.62% in [6]. In addition, the inhibition in experiment [7] is 2.19%; in [8] it was 6.12%; in experiment [9], 3.86%; in experiment [10], 0.77%; in experiment [11], 1.79%; in [12], 3.43%. Moreover, the inhibition in [13] was 1.76%; in experiment [14] it was 1.76%; in experiment [15], 1.36%; in experiment [16] it was -1.43%; in [17], 0.64%; in experiment [18], 3.5%. The inhibition worked out at 5.84% in experiment [19] and 4.23% in [20].
For the molecule `CCn1cc(-c2ccnc3[nH]ccc23)c(-c2cccc(NC(=O)Nc3ccc(OCc4ccccc4)cc3)c2)n1`, the inhibition in experiment [1] was 1.64%; in experiment [2], 0.36%; in experiment [3] it was 2.34%; in experiment [4], -3.42%; in experiment [5], 0.41%; in experiment [6], 2.08%. For the same molecule, the inhibition in [7] is 3.81%; in [8], -1.45%; in experiment [9], -1.26%; in experiment [10], -0.92%; in experiment [11], -0.24%; in [12] it was 1.9%. The inhibition in experiment [13] was 1.7%; in experiment [14], -0.01%; in [15] it was -1.69%; in [16] it was -1.38%; in [17], -0.25%; in [18] it was 0.29%. Also, the inhibition in experiment [19] is 7.33%; in experiment [20], -2.3%.
For the molecule `COc1cc2ncn(-c3cc(OCc4ccccc4C(F)(F)F)c(C(=O)N(C)C)s3)c2cc1OC`, the inhibition was 8.11% in experiment [1]; 2.13% in experiment [2]; 10.1% in [3]; 1.61% in [4]; -0.15% in [5]; 2.79% in [6]. Besides, the inhibition in [7] was 1.7%; in experiment [8], -2.24%; in experiment [9], -0.76%; in [10], 0.81%; in experiment [11], 1.76%; in experiment [12] it was -1.58%. In addition, the inhibition in [13] is 8.12%; in experiment [14], 0.32%; in [15], -0.19%; in [16] it was -0.48%; in experiment [17], 14.7%; in [18] it was 6.67%. Besides, the inhibition in [19] was determined as 27.5%; in [20], 0.26%.
For the molecule `O=C(O[C@H]1CN[C@H](C#Cc2cc3ncnc(Nc4ccc(Cc5ccccc5)cc4)c3s2)C1)N1CCOCC1`, the inhibition is 5.81% in experiment [1]; 1.46% in experiment [2]; 6.92% in experiment [3]; -3.02% in experiment [4]; -1.17% in [5]; -0.74% in [6]. Moreover, the inhibition in experiment [7] was -2.74%; in experiment [8] it was 0.8%; in experiment [9], 1.05%; in [10], -0.73%; in experiment [11], 0.7%; in experiment [12] it was 0.98%. For the same molecule, the inhibition in experiment [13] was 1.8%; in [14], -0.09%; in [15], -0.66%; in experiment [16] it was -2.28%; in experiment [17], -1.16%; in experiment [18] it was -0.84%. The inhibition is 5.75% in experiment [19] and 2.78% in [20].
